Experimental data published in PubChem BioAssay (NCATS).
Active and inactive are the calls of the source. Calls follow the shape of the dose curve; as a rule, active = well fitted curve in the direction sought with a large enough effect; inconclusive = small, poorly fitted or top-dose-only effect, or another doubt; inactive = no such curve, though single readings can be large or run the other way.

The compounds below were run against Alpha-galactosidase (Coffea arabica) (UniProt Q42656) (assay: Counterscreen for Glucocerebrosidase Inhibitors: qHTS Assay for Coffee Bean alpha-Galactosidase at pH 4.5 (AID 957)). Conditions: purified coffee bean alpha-galactosidase, fluorogenic substrate; series mostly up to 76.9 µM.
Excerpt: NIH Chemical Genomics Center [NCGC]
NIH Molecular Libraries Screening Centers Network [MLSCN]
PI Name: Zheng, Wei [NIH]
Alpha-galactosidase is a homodimeric glycoprotein that hydrolyzes the terminal alpha-galactosyl moieties from glycolipids and glycoproteins. Deficiency of this enzyme results in Fabry Disease with progressive accumulation of globotriaosylceramide and other glycosphingolipids in vascular endothelial cells that causes renal failure, myocardial infarction and stroke, and premature death in patients. It has reported that the improper folding and trafficking of alpha-galactosidase resulted from the genetic mutations may account for a significant numbers of Fabry patients. […] We optimized this coffee bean alpha-galactosidase assay in 1536-well plate format as a counter-screen assay for identifying the selective small molecule inhibitors of other lysosomal enzymes.
NCGC Assay Protocol Summary:
This is a fluorogenic enzyme assay with 4-Methylumbelliferyl alpha-D-galactopyranoside as the substrate and green coffee bean […] (from Sigma-Aldrich) as the enzyme preparation. Upon the hydrolysis of this fluorogenic substrate, the resulting product, […]. 4-Methyllumbelliferone, can be excited at 365 nm and emits at 440 nm which can be detected by a standard fluorescence plate reader. Data were normalized to the controls for basal activity (without enzyme) and 100% activity (with enzyme). In the AC50 values were determined from concentration-response data modeled with the standard Hill equation.
Assay buffer: 50 mM citric acid, 0.005% Tween-20, pH 4.5. (pH 5.9 is an optimal condition for this enzyme assay. This assay in pH 4.5 is used for comparison the inhibitor activities with the human alpha-galactosidase assay)
1536-well assay protocol for the coffee bean alpha-galactosidase:
(1) Add 2 ul/well of enzyme (2 nM final)
(2) Add 23 nL compounds in DMSO solution. The final titration was 0.7 nM to 77 uM.
(3) Add 1 ul of substrate (80 uM final)
(4) Incubate at room temperature for 20 min.
(5) Add 2 ul stop solution (1M NaOH and 1M Glycine mixture, pH 10)
(6) Detect the assay plate in a ViewLux plate reader (PerkinElmer) with Ex=365 nm and Em=440nm.
Keywords: Alpha-galactosidase, Fabry Disease, pharmacological chaperone, chaperone therapy, high throughput screening, alpha-galactosidase inhibitor, MLSMR, MLSCN, NIH Roadmap, qHTS and NCGC

Alpha-galactosidase (Coffea arabica), sequence (Q42656 whole entry, looked up): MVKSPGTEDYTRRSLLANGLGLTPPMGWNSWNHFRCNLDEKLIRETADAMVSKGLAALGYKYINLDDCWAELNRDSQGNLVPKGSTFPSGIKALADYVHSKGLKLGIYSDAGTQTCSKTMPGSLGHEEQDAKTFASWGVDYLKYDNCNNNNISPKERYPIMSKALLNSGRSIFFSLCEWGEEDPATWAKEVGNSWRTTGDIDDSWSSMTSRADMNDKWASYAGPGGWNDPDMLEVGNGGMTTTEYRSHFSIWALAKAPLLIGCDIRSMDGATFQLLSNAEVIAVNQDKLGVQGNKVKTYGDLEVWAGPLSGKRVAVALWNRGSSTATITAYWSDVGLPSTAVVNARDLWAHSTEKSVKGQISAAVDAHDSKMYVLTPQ

Compound	outcome
CP(=O)(O)C1=CCNCC1	inactive
OCc1cnc[nH]1	inactive
CCCN(CCC)CCc1c[nH]c2ccc(C(N)=O)cc12	inactive
CCCN(CCC)[C@H]1CCc2c(F)ccc(O)c2C1	inactive
C[C@@H]1[C@@H]2Cc3ccc(O)cc3[C@@]1(C)CCN2CC1CC1	inactive
CN(N=O)c1ccc(O)c(O)c1	inactive
C[N+]1(C)CCN(c2ccccc2)CC1	inactive
CN1CCc2cccc(Cl)c2CC1	inactive
COc1ccc2[nH]c3c(c2c1)CCNC3	inactive
CCCn1c(C)c(C(=O)c2ccc3ccccc3c2)c2ccccc21	inactive
O=C1C=CC(=O)C=C1	inactive
COc1ccc2c(c1)/C(=C/c1cnc[nH]1)C(=O)N2	inactive
CC(=O)NBr	inactive
O=[N+]([O-])c1ccc2nc(N3CCNCC3)ccc2c1	inactive
Cc1[nH]c2ccc(O)cc2c1CCN	inactive
Cc1c2ccncc2c(C)c2c1[nH]c1ccccc12	inactive
NCCc1ccc(S(=O)(=O)F)cc1	inactive
Nc1ccc(CCN2CCN(c3cccc(C(F)(F)F)c3)CC2)cc1	inactive
CN(N=O)c1cc(O)ccc1O	inactive
O=S1(=O)N(CCN2CC=C(c3c[nH]c4cc(F)ccc34)CC2)c2cccc3c2N1CCC3	inactive

Compound	outcome
NCCc1c[nH]c2ccc(C(N)=O)cc12	inactive
C[N+](C)(C)CCOC(=O)CBr	inactive
O=C(O)c1cc[c]([Hg][Cl])cc1	inactive
N#CCCN	inactive
c1ccc2cc(CC3=NCCN3)ccc2c1	inactive
C[C@@H]1O[C@H](C[N+](C)(C)C)CS1	inactive
N[C@@H](Cn1oc(=O)[nH]c1=O)C(=O)O	inactive
CCCN1CCc2cc(O)cc3c2[C@H]1Cc1ccc(O)c(O)c1-3	inactive
CCS(=O)(=O)Nc1cccc(C(=C2CCCCC2)c2cnc[nH]2)c1	inactive
NC(=O)c1cc(N2CC2)c([N+](=O)[O-])cc1[N+](=O)[O-]	inactive
COc1ccc2[nH]cc(CCN)c2c1	inactive
NC(N)=NOCC[C@H](N)C(=O)O	inactive
NC(=O)COc1c(F)cc(SCCNS(=O)(=O)c2ccccc2)cc1F	inactive
C[C@H](N)CN1CCc2ccc(Br)cc21	inactive
C[N+](C)(C)CC#CCN1CCCC1=O	inactive
c1ccc2c(c1)[I+]c1ccccc1-2	inactive
c1ccc2c(N3CCNCC3)cccc2c1	inactive
N#CC(C#N)=Cc1cc(O)c(O)c(O)c1	inactive
C[N+]1(C)[C@@H]2CC[C@H]1CC(OC(=O)c1c[nH]c3ccccc13)C2 (stereo not given in full)	inactive
CCCN(CCC)CCc1ccc(O)c(O)c1	inactive
